# Where a name gives a salt, the structure may show the parent alone.
# System: HL-1
# Assay: relative cell viability (CellTiter-Glo) vs DMSO control (% of DMSO control); higher = more viable cells
# Conditions: oxygen condition: hypoxia 48 h (1% O2) + reoxygenation 24 h; 1000 nM
# Outline: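 One day after HL-1 mouse atrial cardiomyocytes were plated (1000 cells per well, 384-well plates) with compounds at 40, 200, 1000 or 5000 nM in 0.01% DMSO, they were transferred to a hypoxic workstation at 1% O2. After 48 h there, the cells were reoxygenated for 24 h in a normal incubator, and comparison cells stayed in normoxia throughout the same time. Cell viability was quantified with CellTiter-Glo luminescence and normalised to vehicle-treated control cells.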
row,SMILES,relative cell viability
1,COc1nc(C)nc(Cl)c1NC1=NCCN1 [Moxonidine],99.6
2,NC(=O)c1ncn([C@@H]2O[C@H](CO)[C@@H](O)[C@H]2O)n1 [Ribavirin],108
3,CN1CCC(=C2c3ccccc3CC(=O)c3sccc32)CC1 [Ketotifen fumarate],101
4,O=C1c2ccccc2C(=O)C1c1ccccc1 [Phenindione],95.1
5,O=P(O)(O)C(Cl)(Cl)P(=O)(O)O [Clodronate Disodium],114
6,COc1ccc2[nH]c([S@@+]([O-])Cc3ncc(C)c(OC)c3C)nc2c1 [Esomeprazole sodium],106
7,CO[C@H]1C(=O)[C@]2(C)[C@@H](OC)C[C@H]3OC[C@@]3(OC(C)=O)[C@H]2[C@H](OC(=O)c2ccccc2)[C@]2(O)C[C@H](OC(=O)[C@H](O)[C@@H](NC(=O)OC(C)(C)C)c3ccccc3)C(C)=C1C2(C)C [Cabazitaxel],39.6
8,Nc1cccc2c1CN(C1CCC(=O)NC1=O)C2=O (stereo unspecified) [Lenalidomide],109
9,CCCN[C@H]1CCc2nc(N)sc2C1 [Pramipexole],101
10,C#C[C@]1(O)CC[C@H]2[C@@H]3CCc4cc(O)ccc4[C@H]3CC[C@@]21C [Ethinyl Estradiol],105
11,Cc1cnc(C(=O)NCCc2ccc(S(=O)(=O)NC(=O)NC3CCCCC3)cc2)cn1 [Glipizide],108
12,O=C1N=C(O)NC1(c1ccccc1)c1ccccc1 [Phenytoin sodium],95.6

# Same assay, conditions: oxygen condition: hypoxia 48 h (1% O2) + reoxygenation 24 h; 5000 nM
row,SMILES,relative cell viability
1,N[C@@H](CSCCCO)C(=O)O [Fudosteine],111
2,Nc1nnc(-c2cccc(Cl)c2Cl)c(N)n1 [Lamotrigine],117
3,Cn1nnc2c(C(N)=O)ncn2c1=O [Methazolastone],106
4,COCCc1ccc(OCC(O)CNC(C)C)cc1 (stereo unspecified) [Metoprolol tartrate],111
5,CC(=O)OCC[N+](C)(C)C [Acetylcholine chloride],106
6,NS(=O)(=O)c1cc2c(cc1Cl)NCNS2(=O)=O [Hydrochlorothiazide],106
7,CCN(CC)CCNC(=O)c1c(C)[nH]c(/C=C2\C(=O)Nc3ccc(F)cc32)c1C [Sunitinib Malate],115
8,Cc1ncc(C[n+]2csc(CCO)c2C)c(N)n1 [Thiamine HCl],112
9,CCCCCCCCCCC[C@@H](C[C@@H]1OC(=O)[C@H]1CCCCCC)OC(=O)[C@H](CC(C)C)NC=O [Orlistat],107
10,O=c1c(-c2ccc(O)cc2)coc2cc(O)ccc12 [Daidzein],113
11,O=C(O)/C=C/c1ccc(Cn2ccnc2)cc1 [Ozagrel],29.5
12,Cc1cccc(C)c1NC(=O)C1CCCCN1C (stereo unspecified) [Mepivacaine HCl],105
13,CC[C@@]1(O)C(=O)OCc2c1cc1n(c2=O)Cc2cc3c(CN(C)C)c(O)ccc3nc2-1 [Topotecan HCl],9.1
14,N[C@@H]1CCCCN(c2c(F)cc3c(=O)c(C(=O)O)cn(C4CC4)c3c2Cl)C1 [Besifloxacin HCl],101
15,O=P(O)(O)C(O)(Cn1ccnc1)P(=O)(O)O [Zoledronic Acid],111
16,C#Cc1cccc(Nc2ncnc3cc(OCCOC)c(OCCOC)cc23)c1 [Erlotinib HCl],124
17,CCCOc1ccc(C(=O)OCCN(CC)CC)cc1N [Proparacaine HCl],107
18,C[C@]12CC[C@H](O)CC1=CC[C@@H]1[C@@H]2CC[C@]2(C)C(c3cccnc3)=CC[C@@H]12 [Abiraterone],116
19,COc1ccc2[nH]c([S@@+]([O-])Cc3ncc(C)c(OC)c3C)nc2c1 [Esomeprazole magnesium],118
20,NC(=O)CC[C@H](N)C(=O)O [L-Glutamine],105
21,CS(=O)(=O)c1ccc(C(=O)Nc2ccc(Cl)c(-c3ccccn3)c2)c(Cl)c1 [Vismodegib],117
22,N#CC[C@H](C1CCCC1)n1cc(-c2ncnc3[nH]ccc23)cn1 [Ruxolitinib],111
23,CC[C@@H]1/C=C(\C)C[C@H](C)C[C@H](OC)[C@H]2O[C@@](O)(C(=O)C(=O)N3CCCC[C@H]3C(=O)O[C@H](/C(C)=C/[C@@H]3CC[C@H](Cl)[C@H](OC)C3)[C@H](C)[C@@H](O)CC1=O)[C@H](C)C[C@@H]2OC [Pimecrolimus],104
24,C#CCC(Cc1cnc2nc(N)nc(N)c2n1)c1ccc(C(=O)N[C@@H](CCC(=O)O)C(=O)O)cc1 (stereo partly specified) [Pralatrexate],38.9

# Source: the supplement of paper PMC8371130
